Compound activity: PubChem, Sanford-Burnham Center for Chemical Genomics
Peg3 promoter – Peg3 promoter activity inhibition; HeLa PEG-Prom luciferase reporter, luminescence, overnight; 360,000 tested, 1.7% active; inhibition, % at 20 µM;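 active = inhibition of at least 50% at 20 µM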
KKLEB tox – counter-screen for CF NF-kB inhibitors: cytotoxicity | activity change (cytotoxicity), % at 5 µM | 360,000 tested, 0.36% active | KKLEB CF airway cells viability, ATPlite luminescence, overnight; hits give low values; cells stimulated with P. aeruginosa culture filtrate;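 active = corrected activity change at or below -50% at 5 µM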
TWEAK-Fn14 inh – inhibitors of TWEAK-Fn14 interaction signaling; AID 1159606; inhibition, % at 10 µM; 360,000 tested, 2% active; TWEAK-stimulated Fn14 reporter cells, luciferase luminescence, 8 h; in the data active = inhibition above about 50%
HIF-2a inh – HIF-2a inhibition; 786-0 RCC cells HIF-2a reporter, luciferase luminescence, overnight; inhibition, % at 18.8 µM; 360,000 tested, 0.72% active; AID 624352;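 active = inhibition of the luminescence signal of 40% or more relative to plate controls, in a single-dose primary screen at 18.75 µM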
CF NFkB inh – inhibitors of cystic fibrosis induced NF-kB. inhibition, % at 5 µM. 360,000 tested, 0.86% active. KKLEB NF-kB-GFP reporter, PAF-induced, GFP fluorescence overnight;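 active = at least 50% inhibition at 5 µM, scaled per plate between neutral and stimulator controls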;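 also: PAF is a Pseudomonas aeruginosa culture filtrate used as stimulus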
TROY NFkB inh – inhibitors of TROY-dependent NF-kB signaling; Q293 LMP1-TROYcd NF-kB luciferase reporter, 4 h; inhibition, % at 10 µM; 360,000 tested, 0.98% active;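 active = compounds whose plate-normalised and pattern-corrected inhibition of the luciferase reporter signal at the single screening dose is 50% or more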
Large screens that a line does not name were inactive. Most compounds without a hit are left out; they make up all but 3.9% or so of the library.

Cc1ccc(NC(=O)CSc2nn(-c3ccccc3)c(=S)s2)cc1S(=O)(=O)N(C)C	TWEAK-Fn14 inh 78.8
CCCCCCNC(=O)c1cn(CC)c2cc(N3CCN(C)CC3)c(F)cc2c1=O	Peg3 promoter 54
CCN(CC)c1ccc(/C=N/Nc2nc3ccccc3[nH]2)cc1	TWEAK-Fn14 inh 95.4
CCOC(=O)c1ccc(NC(=O)c2nc[nH]c2C(=O)N2CCc3ccccc3C2)cc1	none
O=C(Nc1sc2c(c1C(=O)O)CCCCC2)c1ccco1	TWEAK-Fn14 inh 56
CCOC(=O)N1CCN(C(=O)CCN2C(=O)/C(=C\c3ccc(OC)c(OC)c3)SC2=S)CC1	none
COc1ccc(Cc2[nH]n3c(=O)c(Cl)c(C)nc3c2-c2ccccc2)cc1	TROY NFkB inh 69
CC(C)(C)S(=O)N1Cc2cc(=O)n(Cc3ccccc3)cc2[C@@H]1CCO (some centres not stated)	none
CCOC(=O)NC(=O)/C(C#N)=N\Nc1cccc(Cl)c1	TROY NFkB inh 56
O=C1NC[C@@H](CCCCN2C[C@H](Cc3ccccc3)N(CCc3ccc(O)cc3)C(=O)C2=O)N(CCc2ccccc2)C1=O	none (no result: Peg3 promoter, KKLEB tox, CF NFkB inh)
COc1cccc(OCc2cc(C(=O)N3CCN(c4ccccc4O)CC3)no2)c1	none
O=[N+]([O-])c1ccc(Sc2nccn2Cc2ccccc2)c([N+](=O)[O-])c1	TWEAK-Fn14 inh 69
O=C(CNc1ccc2ccccc2c1)N/N=C/c1ccc(C(=O)O)cc1	TWEAK-Fn14 inh 53.2
O=[N+]([O-])c1cccc2nc3ccccc3c(NCCCn3ccnc3[N+](=O)[O-])c12	Peg3 promoter 99.1
COc1cc2c(c(OC)c1OC)-c1ccc(SC)c(=O)cc1C(NC=O)CC2 (configuration not stated)	TWEAK-Fn14 inh 57.2
CCCCc1ccc(NC(=O)N2CCN(c3cc(C)nc4ccccc34)CC2)c(C)c1	Peg3 promoter 60.2
COCCN(C(=S)Nc1cc(C)ccc1C)C(C)c1cccnc1 (configuration not stated)	none
O=C(Cc1ccccc1)NCC1CCCO1 (configuration not stated)	none
CCOc1ccccc1C=C1CCc2ccccc2C1=O	none
O=C(C=Cc1cccc(O)c1)c1ccccc1O	TWEAK-Fn14 inh 65
O=C(C[n+]1cccc(CO)c1)Nc1nc2ccccc2s1	TROY NFkB inh 67
Cc1ccc(-c2nc3n(n2)Cc2ccccc2-3)cc1	TWEAK-Fn14 inh 94, TROY NFkB inh 58
Cc1cc(C)n2nc(-c3ccc(F)cc3)nc2n1	none
O=C(NC1CCCC1)C(c1cccs1)N(Cc1ccco1)C(=O)c1csnn1 (configuration not stated)	none
CC12CCC(=O)C=C1CCC1C2C(O)CC2(C)C1CCC2(O)C(=O)CO (configuration not stated)	CF NFkB inh 61
CCOC(=O)c1ccc(N/C=C\C(=O)c2cccc(OC)c2)cc1	none
O=C(CSc1nc2ccccc2o1)Nc1ccc(N2CCOCC2)c(Cl)c1	TROY NFkB inh 52.2
O=C(CCN1C(=O)NC2(CCCC2)C1=O)Nc1ccc(-c2nc3ccccc3s2)cc1	Peg3 promoter 101, TWEAK-Fn14 inh 60
C=CCn1c(SCC(=O)N2CCCCCC2)nc2ccccc2c1=O	TWEAK-Fn14 inh 72.5
Cc1ccc(C(=O)NC(=C(Cl)Cl)S(=O)(=O)c2ccc(Cl)cc2)cc1	Peg3 promoter 58.0, TWEAK-Fn14 inh 93.3
CC(=O)c1cccc(NC(=O)N2CCCC2C(=O)Nc2cccc(C)c2)c1 (configuration not stated)	TWEAK-Fn14 inh 66
CCC(=O)NC(c1cc(Cl)c2cccnc2c1O)C1CC1 (configuration not stated)	none
CCCCCCN1C[C@@H](n2cc(COC(=O)c3ccccc3)nn2)[C@H](O)C[C@@H]1c1ccccc1	Peg3 promoter 65
CCOC(=O)c1ccc(S(=O)(=O)N2CCN(C(=O)c3cccc(S(=O)(=O)N4CC(C)OC(C)C4)c3)CC2)cc1 (configuration not stated)	none
COc1ccc(C(=O)O)cc1S(=O)(=O)NC(C)C12CC3CC(CC(C3)C1)C2 (configuration not stated)	none
Cc1ccc(-c2nn3c(C)nnc3c3ccccc23)cc1S(=O)(=O)NCCO	none
CCCc1ccc(OC(=O)c2cccs2)cc1	none
O=C(Nc1cccc(C(F)(F)F)c1)c1ccc2nc(-c3ccco3)c(-c3ccco3)nc2c1	Peg3 promoter 50
O=C(NNc1ccccc1)C(=O)N1CCCCC1	none
CC1=CC(=O)C=C(C)C1=NOS(=O)(=O)c1ccccc1	Peg3 promoter 82, HIF-2a inh 63
COc1cccc(-c2cc3nc4c(c(NCC(C)(C)CN(C)C)n3n2)CCCC4)c1	TWEAK-Fn14 inh 61, TROY NFkB inh 81
CC(=O)Oc1ccc(C(=O)O)cc1OC(C)=O	none
CC(C)(C)OC(=O)NCc1ccc(NC(=O)c2nc[nH]c2C(=O)NCCNC(=O)c2[nH]cnc2C(=O)Nc2ccc(CNC(=O)OC(C)(C)C)cc2)cc1	Peg3 promoter 84, CF NFkB inh 72
Cn1cccc1C(=O)NNC(=O)c1ccccc1Br	none
CCN(CC)S(=O)(=O)c1ccc(C(=O)OCCNC(=O)c2cccnc2)cc1	none
C=CC[C@H](CC(=O)N(CCO)Cc1ccccc1)C(=O)N[C@@H](COC(=O)[C@@H](CC=C)Cc1ccc(F)cc1)Cc1c[nH]c2ccccc12	Peg3 promoter 60, TWEAK-Fn14 inh 70
COc1cccc(CNc2nc(NCC3CC3)nc3ccsc23)c1	none
CCCOc1ccc(/C=N/Nc2cc(N3CCOCC3)ncn2)c(O)c1	CF NFkB inh 54
CC1=NOC(=O)/C1=C/c1ccc(O)c(Cl)c1	none
CN1c2ccccc2C(C)(C)[C@]12C=Cc1cc(O)ccc1O2	TWEAK-Fn14 inh 101.8
CCc1ccc(NC(=O)c2sc3nc4n(c(=O)c3c2C)CCC4)cc1	none
CC(=O)Nc1ccc(S(=O)(=O)c2ccnc3cc(Cl)ccc23)cc1	TWEAK-Fn14 inh 77
Cc1csc2ncnc(N3CCN(C(=O)Nc4ccc(OC(F)(F)F)cc4)CC3)c12	TWEAK-Fn14 inh 63
O=C(/C=C/c1ccc(NC(=O)c2ccccc2-c2ccccc2C(=O)O)cc1)c1ccccc1	TWEAK-Fn14 inh 59
COc1ccc(C2CC(c3ccc(C(F)(F)F)cc3)=NN2c2ccc(S(N)(=O)=O)cc2)cc1 (configuration not stated)	none
CC1=C(C(=O)OCCBr)C(c2cccc3ccccc23)NC(=O)N1 (configuration not stated)	TWEAK-Fn14 inh 53
O=C(Nc1ccc2c(c1)OCCO2)c1[nH]c(C(F)(F)F)nc1-c1ccccc1	TWEAK-Fn14 inh 90, TROY NFkB inh 81
C/C(=N/NC(=O)C1CCN(S(=O)(=O)c2ccc(C)cc2)CC1)c1cccc([N+](=O)[O-])c1	none
CC1CCc2nn(CC(=O)NC3CCCC3)cc2C1 (configuration not stated)	none
